# D1 antagonist: Antagonist of Human D 1 Dopamine Receptor: qHTS | D(1A) dopamine receptor (Homo sapiens), P21728 | HEK293 TREx D1 cells, calcium flux, dopamine EC80; active compounds read low | activity change, negative = inhibition, % at 10 µM | 3.2% of 360,000 active; in the data active = activity change below about -30%; also: % is scaled to controls: 0 for no effect and ±100 for the full control effect
#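 After overnight tetracycline induction at 30 C, force-coupled D1 HEK293 cells took up a no-wash calcium dye at room temperature. Compounds were added and monitored 180 s, and the response to EC80 dopamine was then recorded.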
# D1 PAM: Potentiators of Human D1 Dopamine Receptor: qHTS; D(1A) dopamine receptor (Homo sapiens), P21728; HEK293 TREx D1 cells, calcium flux, dopamine EC20 potentiation; potentiation, % at 10 µM; 0.036% of 360,000 active; AID 504651, 2011; in the data active = potentiation above about 30%; also: 0% is about no effect
# Eya2 phos inh: qHTS Assay for Inhibitors of the Phosphatase Activity of Eya2 | Protein phosphatase EYA2 (Homo sapiens), O00167 | recombinant Eya2, OMFP fluorescence dephosphorylation (OMFP is methylfluorescein phosphate) | Potency, µM (top dose mostly 76.9 µM), without a hit: top-dose activity, negative = inhibition, actives largely listed as inhibitors | 0.006% of 330,000 active | AID 488837, 2010; also: potency is read from the fitted curve at half-maximal effect; % is scaled to controls: 0 for no effect and ±100 for the full control effect
#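 Eya2 (0.2 uM) preincubated 10 min at ambient with compound, then OMFP substrate added at 50 uM; 10 min reaction in 50 mM HEPES pH 7.5, 50 mM NaCl, 5 uM MgCl2, 0.05% BSA, 1 mM DTT. Fluorescence read at Ex 485/Em 525 nm.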
# GALK inh: qHTS Assay for Inhibitors of Human Galactokinase (GALK); P51570; Purified GALK, Kinase-Glo residual ATP luminescence; Potency, µM (series often up to 57.5 µM), for the others: top-dose activity change, negative = inhibition, hits mostly inhibitors; 0.007% of 270,000 active; also: potency is read from the fitted curve at half-maximal effect; % is scaled to controls: 0 for no effect and ±100 for the full control effect
#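 5 nM enzyme, 35 uM ATP, 100 uM galactose, 20 mM HEPES pH8.0, 5 mM MgCl2; 1 h RT; residual ATP by Kinase-Glo Plus luminescence, qHTS format.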
# D1 agonist: Allosteric Agonists of the Human D1 Dopamine Receptor: qHTS; D(1A) dopamine receptor (Homo sapiens), P21728; HEK293 T-REx D1 cells, calcium flux, agonist mode; activation, % at 2 µM; 1% of 360,000 active; in the data active = activation above about 30%; also: 0% is about no effect
#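 Tetracycline-induced HEK293 TREx D1 cells, force-coupled to calcium signalling, were dye-loaded with a no-wash calcium kit. Compound was pin-added after a 10 s baseline. Fluorescence was read kinetically at 1 cycle/s for 180 s, with calcium rises flagged as agonism.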
# USP2a inh: qHTS Assay for Inhibitors of Ubiquitin-specific Protease USP2a Using CHOP2 as the Reporter; Ubiquitin carboxyl-terminal hydrolase 2 (Homo sapiens), O75604; Potency, µM (series often up to 38.3 µM), for inactives: at the highest dose activity change, negative = inhibition, usual class: inhibitors; 0.01% of 330,000 active; USP2 core, Ub-CHOP2 coupled fluorogenic reporter, 485/531;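 also: potency is read from the fitted curve at half-maximal effect; plate controls were DMSO wells for no effect and full inhibition by NEM control for full effect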
#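 USP2 core (10nM final) preincubated 30min RT with compound in 20mM Tris-HCl pH 8.0, 2mM CaCl2, 2mM beta-mercaptoethanol, 0.05% CHAPS; 25nM Ub-CHOP2 plus 25nM reporter substrate added, fluorescence (Ex485/Em531) read after 60min.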
# An asterisk follows results filed as active; ? = inconclusive; . = no result shown; ! = not confirmed by another sample. Most compounds without a hit are left out; they make up all but 3.9% or so of the library. Unless noted, calls follow the shape of the dose curve; as a rule, active = well fitted inhibition curve with a large enough effect; inconclusive = small, poorly fitted or top-dose-only effect, or effect the other way; inactive = flat fitted curve, though single readings scatter.
SMILES,D1 antagonist,D1 PAM,Eya2 phos inh,GALK inh,D1 agonist,USP2a inh
O=C1CC(c2ccco2)CC2=C1C(c1ccc(O)cc1)n1nc(C(F)(F)F)nc1N2 (stereo not drawn),-9,-1,.,.,2,.
O=C(CC1Oc2ccccc2NC1=O)NC1CC1 (stereo not drawn),-4,-4,-16%,2%,2,3%
CCN(CC)S(=O)(=O)c1ccc(C(=O)OCC(=O)NC2CCCC2)cc1,-21,-8,-24%,.,9,0%
CS(=O)(=O)Nc1ccc(C(=O)NCCSC2CCCCC2)cc1,1,-1,18%,0%,0,3%
Cc1ccccc1CCNC(=O)c1ccc2c(c1)c(C)c(C)n2C,-20,-3,.,.,3,.
Cc1ccc(Cl)cc1NC(=S)N(CCCN1CCOCC1)Cc1ccccn1,-74*,0,6%,1%,0,3%
CC(C)(C)c1ccc(S(=O)(=O)N(CCCN2CCOCC2)Cc2cccs2)cc1,-33*,-15,-17%,.,9,-3%
Cc1ccc(-n2ncc3c(NCCc4ccccc4)ncnc32)cc1,-50*,-2,.,.,-3,.
CCO[C@H]1OC(C(=O)NCc2ccccc2)=C[C@@H](C2CC2)[C@@H]1CCCO,-44*,-4,7%,1%,-4,-1%
O=C(CCOc1ccccc1)N(Cc1cccnc1)c1nc2c(Cl)cccc2s1,.,-2,.,.,8,.
S=c1[nH]c(-c2ccc(Br)cc2)cn1CCc1ccccc1,-90*,-6,5%,4%,4,0%
CCOc1ccc(NC(=O)c2[nH]c(C)c(C(C)=O)c2C)cc1,-9,-7,-10%,-3%,2,1%
Cc1cccc(Cn2c(=O)n(CCCC(=O)NCc3ccccc3Cl)c(=O)c3ccccc32)c1,0,0,.,.,16,.
O=C1C(=O)N(c2cccc(Cl)c2)C(c2ccccc2[N+](=O)[O-])/C1=C(\O)c1ccccc1 (stereo not drawn),-51*,-9,-3%,-3%,3,2%
CCCCCCCCCCOC(=O)Cn1c(COc2ccccc2)[n+](C)c2ccccc21,-42*,-10,-24%,-3%,124*,?
Cc1ccc(NC(=O)CCn2c(=O)c3cccn3c3ccccc32)cc1C,-37*!,3,-4%,-5%,3,-2%
O=C(Cn1c(=O)n(Cc2ccc(C(=O)NCc3ccccc3Cl)cc2)c(=O)c2ccccc21)Nc1ccc(F)cc1,-22,0,.,.,7,.
CC1(C)N=C(SCc2ccc(F)cc2)c2ccccc2N1,2,2,.,.,3,.
Cc1cccc(NC(=O)c2c(F)c(F)c(F)c(F)c2F)c1,-8,-7,-1%,-5%,5,2%
COc1cc(CN2CCc3nc(N4CCN(c5ncccn5)CC4)ncc3C2)cc(OC)c1OC,-28,0,.,.,9,.
CC(Sc1ccc(Cl)cc1)C(=O)Nc1ccc(S(=O)(=O)N2CCOCC2)cc1 (stereo not drawn),-21,-10,1%,-3%,56*,-5%
CC(=O)Nc1ccc(C(=O)Nc2ccc3c(c2)OCO3)cc1,-31*,-1,-6%,6%,3,-1%
COc1ccc(-c2noc(-c3ccc(NCC4CCCO4)c([N+](=O)[O-])c3)n2)cc1 (stereo not drawn),-58*,-2,.,.,3,.
Cc1csc(Sc2ccc([N+](=O)[O-])cc2C(=O)OCC(=O)NC2CCCC(C)C2C)n1 (stereo not drawn),-32*,3,-1%,.,1,2%
CC(=O)C1=C(O)C(=O)N(Cc2ccco2)C1c1ccccc1F (stereo not drawn),2,4,16%,0%,7,1%
CCN1C(=O)CC(C(=O)Nc2ccc(OC)cc2)SC1=Nc1ccc(C)c(C)c1 (stereo not drawn),-30,0,.,.,0,.

# Screening data deposited in PubChem BioAssay by National Center for Advancing Translational Sciences (NCATS).
